Bioassay records as filed in PubChem BioAssay.
ATXN2 expr inh: reduces ATXN2 reporter expression in HEK-293 cells; 360,000 tested, 0.72% active; HEK-293 ATXN2-luciferase reporter, luminescence, 24 h; Potency, µM (series often up to 57 µM), for the others: at the top dose activity change, negative = inhibition, hits mostly inhibitors; AID 1745845; note: potency is the fitted concentration of half-maximal effect; % is set by controls: 0 for no effect and ±100 for the full control effect; nearly all actives have a fitted effect of over 55% in size
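qHTS (up to 57 uM final) was run with 24 h compound exposure of reporter cells at 37 °C. Each well was multiplexed: SteadyGlo luminescence measured ATXN2-luciferase expression after a fluorogenic Gly-Phe-AFC viability readout (25 uM final).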
D3 ag: agonists of human D3 dopamine receptor. P35462. D3R DiscoveRx beta-arrestin cells, luminescence, 90 min. max activation, %. 410,000 tested, 0.58% active. AID 652048; in the data active = max activation above about 30%; note: 0% is about no effect
Target sequence (P35462 whole entry, looked up): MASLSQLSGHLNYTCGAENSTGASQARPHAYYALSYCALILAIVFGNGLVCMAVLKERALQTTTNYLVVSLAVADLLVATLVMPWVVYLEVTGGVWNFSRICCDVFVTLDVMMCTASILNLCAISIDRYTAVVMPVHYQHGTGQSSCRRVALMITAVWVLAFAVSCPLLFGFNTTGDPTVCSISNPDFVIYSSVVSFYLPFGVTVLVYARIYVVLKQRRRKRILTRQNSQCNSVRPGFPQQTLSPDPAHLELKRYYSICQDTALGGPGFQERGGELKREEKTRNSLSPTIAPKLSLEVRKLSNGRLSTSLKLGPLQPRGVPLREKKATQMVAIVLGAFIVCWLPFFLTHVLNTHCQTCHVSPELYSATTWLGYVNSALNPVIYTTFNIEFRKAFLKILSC
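Agonist-mode cell screen: cells plated at 1500/well and incubated overnight at 37 °C, then exposed to library compounds for 90 min at 37 °C. Detection reagent was added for 30–60 min at room temperature, and luminescence was read.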
HepG2 tox: counter-screen for TGF-b inhibitors: cytotoxicity in HepG2 cells; 410,000 tested, 0.76% active; Potency, µM (titrated, usually from 46.1 µM), for inactives: top-dose activity change, negative = cytotoxicity, most hits filed as cytotoxic; HepG2 CAGA-GFP viability, ATP luminescence, 18 h; AID 588856; note: potency is the fitted concentration of half-maximal effect
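CellTiter-Glo luminescence gave cytotoxicity after 18 hours at 37 degrees C. The cells were HepG2 CAGA-GFP in 1% FBS DMEM, stimulated with 500 pg/mL TGF-beta after compound addition. %Activity was normalised to no-cell wells (complete cell-killing) and DMSO (no toxicity), and curves were fitted and classified.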
TGFb inhibitor: TGF-b pathway inhibition | HepG2 CAGA-GFP TGF-b/SMAD3 reporter, GFP fluorescence, 18 h; TGF-beta stimulated, 500 pg/mL final | Potency, µM (series often up to 46.1 µM), for the others: at the highest dose activity, negative = inhibition, most hits filed as inhibitors | 410,000 tested, 1.2% active; note: potency is the fitted concentration of half-maximal effect; % is set by controls: 0 for no effect and ±100 for the full control effect; nearly all actives have a fitted effect of over 65% in size
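Per well, imaged GFP fluorescence of HEPG2 CAGA-GFP cells gives the signal; cells get compound, then TGF-beta (500 pg/mL final), 18 h at 37 degrees C; %Activity versus -TGF-beta and +DMSO controls.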
D3 antag: antagonists of human D3 dopamine receptor; D3R cells, DiscoveRx beta-arrestin luminescence, antagonist mode; active compounds read low; max response, negative = inhibition, %; 360,000 tested, 2.5% active; AID 652054; in the data active = max response below about -50%; inconclusive = no clear call, values can overlap the other calls; note: % is set by controls: 0 for no effect and ±100 for the full control effect
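Cells plated overnight at 1500 cells/well, then exposed to library compounds with dopamine controls for 90 minutes at 37 degrees C. DiscoveRx reagent added for 30–60 minutes at room temperature; luminescence read, quantitative HTS format.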
ATXN viability: viability counter-screen for ATXN expression inhibitors; S2 cells (HEK-293 line with an ATXN2-luciferase reporter) viability, CellTiter-Fluor protease fluorescence, 24 h; Potency, µM (titrated, usually from 56.7 µM), usual class: cytotoxic; 400,000 tested, 0.49% active; AID 651635; note: potency is the fitted concentration of half-maximal effect; nearly all actives have a fitted effect of over 40% in size
Starred values were filed as active, the others as inactive; i = inactive; ? = inconclusive; . = no result shown; ! = not active in a repeat; [ ] = dose if it differs, or a comment. Most compounds without a hit are left out; they make up all but 4.8% or so of the library. Unless noted, calls come from the whole dose curve; as a rule, active = well fitted curve in the direction sought with a large enough effect; inconclusive = small, poorly fitted or top-dose-only effect, or another doubt; inactive = no such curve, though single readings can be large; an effect the other way counts as inactive or inconclusive.

SMILES | ATXN2 expr inh | D3 ag | HepG2 tox | TGFb inhibitor | D3 antag | ATXN viability
CCCCCCC(=O)N/N=C/c1c(O)n(CCc2ccccc2)c(=O)[nH]c1=O | 17.8µM* | -5.4 | -12.7% | -17.5% | -12.6 | ?
Cc1cc(C)cc(-n2c(C)cc(/C=C3\C(=O)NC(=O)N(C)C3=O)c2C)c1 | -1.0% | -10.8 | -16.9% | -7.6% | -64.6* | i
C[C@@H]1[C@H](O)[C@@H](C)C=CC=CCCC=CC=CC=CC=C[C@H](O[C@H]2O[C@@H](C)[C@H](O)[C@@H](N)[C@@H]2O)CC2O[C@](O)(C[C@@H](O)[C@H](O)CC[C@@H](O)C[C@@H](O)C[C@@H](O)CC(=O)O[C@H]1C)C[C@H](O)[C@H]2C(=O)O | 9.8% | . | . | . | . | i
C=C1C(=O)O[C@@H]2C[C@@H](C)[C@@H]3C=CC(=O)[C@@]3(C)[C@@H](O)[C@H]12 | 1.78µM* | -75.4 | 11.2µM* | 3.98µM* | -102.1* | .
O=[N+]([O-])c1cccc(CCl)c1 | 0.6% | -96.6 | -24.6% | 3.7% | -116.9* | i
CCn1c(O)c(N=Nc2ccc(S(=O)(=O)N3CCOCC3)cc2)c(=O)n(CC)c1=S | 0.0% | -5.3 | -44.2% | -12.2% | -70.9* | i
CC(C(O)c1ccccc1)N(C)C/C=C/c1ccccc1 (configuration not stated) | -19.6% | . | . | . | . | i
COCCCN1CCN(c2nnc3n2-c2sc(Br)cc2C(c2ccccc2Cl)=NC3)CC1 | -6.0% | -6.0 | -11.1% | -10.3% | -56.5* | i
CCOc1c(Cl)cc(CNCCc2c[nH]c3ccccc23)cc1OC | . | -4.3 | -102.9% | ? | -1.1 | .
Fc1ccccc1CNCCc1c[nH]c2ccccc12 | -22.3% | -19.0 | -18.0% | 9.7% | ? | i
Fc1ccc(CCNCc2cccc(Cl)c2)cc1 | ? | -28.6 | -23.9% | -1.5% | -56.2* | ?
O=c1[nH]c(=S)[nH]c(O)c1/C=C1/C=c2ccccc2=N1 | -13.6% | 0.0 | -42.0% | 12.6µM* | 9.3 | i
Cc1ccc(Cl)cc1N1CCN(C(=O)C2CCCN(S(=O)(=O)c3ccc(Br)s3)C2)CC1 (configuration not stated) | -5.0% | 1.3 | 4.2% | ? | . | i
NCCc1c[nH]c2ccccc12 | -17.4% | -38.0 | -16.1% | 4.3% | ? | i
O=C(NCc1ccc2c(c1)CCN2C(=O)c1ccccc1)Nc1cccc(C(F)(F)F)c1 | . | -24.7 | -10.3% | 2.82µM* | . | .
COc1ccccc1CCNCc1cc2c(cc1[N+](=O)[O-])OCO2 | 6.5% | 0.8 | -16.7% | 5.1% | -55.7* | i
O=C(NN=Cc1ccc(N(CCCl)CCCl)cc1)c1cc(=O)[nH]c(=O)[nH]1 | ? | -4.1 | 8.1% | 11.5% | 2.6 | i
CCn1c(=N)n(Cc2ccccc2F)c2ccccc21 | -17.7% | -1.3 | -22.0% | -10.5% | 15.7 | ?
C=C1C(=O)O[C@@H]2C[C@@H](C)[C@@H]3C=CC(=O)[C@@]3(C)[C@@H](OC(C)=O)[C@H]12 | 1.12µM* | -59.5 | 2.51µM* | 0.708µM* | -84.1* | .
CCOC(=O)c1ccc(N2C(=O)c3n[nH]c(-c4cccs4)c3C2c2ccc(Cl)cc2Cl)cc1 (configuration not stated) | ? | 0.7 | -112.2% | 4.47µM* | . | ?
O=C(c1ccc2c(c1)OCO2)C1CCCN(Cc2c(F)cccc2Cl)C1 (configuration not stated) | 5.3% | -11.8 | -21.5% | -6.3% | ? | i
CCCN(CCC)C1CCc2cccc(O)c2C1 (configuration not stated) | 0.5% | 6.0 | -26.4% | 20.6% | -12.7 | i
Clc1ccc(-c2csc3ncnc(Sc4nnnn4C4CC4)c23)cc1 | . | . | -99.0% | ? | . | .
CCCCn1c(=O)c(C(=O)Nc2ccccc2C)c(O)c2ccccc21 | 21.5% | 10.4 | 14.5% | 7.0% | 9.6 | i
CC[N+]1(CC)CCC(OC(=O)C(O)(c2ccccc2)c2ccccc2)C1 (configuration not stated) | 4.4% | . | . | . | . | i
SMILES | ATXN2 expr inh | D3 ag | HepG2 tox | TGFb inhibitor | D3 antag | ATXN viability
O=C(c1cc(F)ccc1F)C1CCCN(CCCc2ccccc2)C1 (configuration not stated) | . | -15.3 | 12.0% | -3.6% | -73.8* | i
COc1cccc(N2CCN(Cc3ccc(Cl)cc3)CC2)c1 | -8.7% | -39.0 | -24.0% | -8.9% | -93.6* | i
CC(NC(=O)Oc1cccc2ccccc12)c1ccccc1 (configuration not stated) | -4.9% | -8.0 | -35.1% | 5.4% | 3.0 | i
COc1ccc(CNCCc2c[nH]c3ccccc23)c(OC)c1C | -31.2% | -23.1 | -58.9% | -29.2% | -71.4* | ?
C[N+](C)(C)CC1CCCC(C[N+](C)(C)C)C1=O (configuration not stated) | ? | -8.9 | -84.4% | 12.6µM* | -25.7 | ?
Nc1cc(Cl)c2nonc2c1[N+](=O)[O-] | ? | -14.9 | 11.2µM* | ? | -57.9* | ?
COc1cccc(N2CCN(Cc3cccc(Cl)c3)CC2)c1 | -11.9% | -59.3 | -12.3% | 1.0% | -73.9* | ?
COc1ccc(CN2CCN(Cc3ccccc3)CC2)c(OC)c1 | -11.9% | -37.4 | -12.3% | -4.5% | -112.7* | i
O=C(c1cc(F)ccc1F)C1CCCN(Cc2cccc(Cl)c2)C1 (configuration not stated) | . | -7.1 | 4.6% | -5.5% | -79.3* | i
COc1ccc(C)cc1NC(=O)Cn1c(=O)oc2cc(S(=O)(=O)N3CCCCC3)ccc21 | -11.0% | 0.0 | -33.7% | -23.8% | . | i
Oc1ccc2c3c1O[C@H]1[C@@H](O)C=C[C@H]4[C@H](C2)NCC[C@@]341 | . | 9.5 | . | . | . | i
CCCCC[C@@H]1CCCCC[C@@H](O)C[C@@H](O)[C@H](O)/C=C/C(=O)O1 | 0.6% | 6.4 | . | . | 9.2 | i
COc1ccc(Cn2c(N)c(C(=O)NCc3ccco3)c3nc4ccccc4nc32)cc1 | -28.3% | 9.6 | -57.7% | ? | 5.1 | i
O=C(NCc1ccc(Cl)cc1)C1CCN(C(=O)c2cnn(-c3ccccc3)c2-n2cccc2)CC1 | ? | 7.1 | -27.8% | ? | . | i
O=C1NCN(c2ccccc2)C12CCN(C(c1cccs1)c1nnnn1C1CCCC1)CC2 (configuration not stated) | ? | -10.3 | -4.8% | ? | -12.7 | ?
CN(C(=O)c1ccco1)C1(c2ccccc2Cl)CCCCC1=O (configuration not stated) | -5.1% | -11.7 | 0.9% | 0.3% | -52.6* | i
O=C1NCN(c2ccccc2)C12CCN(C(CCc1ccccc1)c1nnnn1C1CCCCC1)CC2 (configuration not stated) | ? | -5.0 | -49.5% | 12.6µM* | -21.9 | ?
O=C(NCC1=C(c2cccc3ccccc23)C[C@@H]2CC[C@H]1N2Cc1ccco1)c1cccs1 | ? | -13.3 | -50.6% | ? | -50.6* | ?
COc1cccc(CNCCc2ccc(F)cc2)c1 | . | 1.6 | -37.7% | -1.9% | -6.3 | i
COc1ccc(CC(=O)N2CCN(C)CC2)cc1OC | 5.4% | -3.1 | 6.3% | -0.1% | -71.1* | i
COc1ccc(C(=O)Nc2ccccc2C(=O)NC(C(=O)NCc2ccco2)C(C)C)cc1 (configuration not stated) | ? | 8.5 | 0.4% | 0.0% | -61.0* | ?
